# From PubChem BioAssay (NCATS)
# Results filed as inconclusive are left out. A number with no mark means an inactive call. Activity calls are given as the source filed them.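 How the source made its calls: active means dose-dependent loss of cell ATP signal giving a full or clear fitted curve, ranked by lower potency value; inconclusive means weak partial curve or response only at the top dose; inactive means no loss of viability signal.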
# Test: Cell Viability - Jurkat (AID 426);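 further: cells exposed to compound for 40 hours at 37 °C before ATP read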
# Details: qHTS
# Description: NIH Chemical Genomics Center [NCGC]
# NIH Molecular Libraries Screening Centers Network [MLSCN]
# National Institutes of Environmental Health Sciences [NIEHS]
# National Toxicology Program [NTP]
# We have developed a 1536-well cell-based assay for quantitative high throughput screening (qHTS) against a number of cell lines to determine in vitro cytotoxicity of small molecules. This particular assay uses the Jurkat cell line (Clone E6-1) which is derived from the human T cell leukemia.
# NCGC Assay Protocol Summary:
# The CellTiter-Glo luminescent cell viability assay (Promega) is a homogeneous method to measure the number of viable cells in culture. The end point readout of this assay is based on quantitation of intracellular ATP, an indicator of metabolic activity, using the luciferase reaction. Luciferase catalyzes the oxidation of beetle Luciferin to oxyluciferin and light in the presence of ATP. The luminescent signal is proportional to amount of ATP present.
# Using the CellTiter-Glo luminescent cell viability assay, the amount of cellular ATP was measured in the Jurkat cell line with complete culture medium following compound treatment for 40 hours. The assay was performed in opaque white Kalypsys 1536-well plates. In the screen, tamoxifen and doxorubicin were used as positive controls. Library compounds were measured for their ability to cause acute toxicity in the cell line, as reflected by a decrease in intracellular ATP levels, in a concentration-dependent manner. […] AC50 values were determined from concentration-response data modeled with the standard Hill equation.
# qHTS protocol for CellTiter Glo Jurkat cellular assay
# [Step] [Parameter] [Value] [Description]
# 1. Reagent; 5 uL; 5000 Jurkat cells/well
# 3. Controls; 23 nL; Tamoxifen 0.34 uM to 100 uM & Doxorubicin 0.02 nM to 100 uM
# 4. Time; 40 hr; 37 °C incubation
# 5. Reagent; 5 uL; CellTiter Glo reagent
# 6. Time; 20 min; Room Temperature
# 7. Detection; Luminescence; Viewlux plate reader
# Keywords: cell viability, cytotoxicity, Jurkat cell line, luminescence, NTPHTS, NTPHTS_NCGC, NIEHS, EPA, DSSTox, MLSMR, MLSCN, NIH Roadmap, qHTS, NCGC
# Potency means the concentration at half of the fitted maximal effect.
row,Compound,Potency
1,CC(C)(c1ccc(O)cc1)c1ccc(O)cc1,> 92 µM
2,CC(C)C(C)(C)C(C)(C)C(C)(C)S,> 92 µM
3,C1=CC2C3C=CC(C3)C2C1 (centres undefined),> 92 µM
4,OCc1c[nH]c2ccccc12,> 92 µM
5,Nc1ccc(O)cc1,38.6 µM (active)
6,Nc1cccc2c(N)cccc12,> 92 µM
7,CC(=O)OC/C=C(C)/C=C/C=C(C)/C=C/C1=C(C)CCCC1(C)C,63.9 µM (active)
8,CC(C)(C)c1ccc(O)c(O)c1,49.4 µM (active)
9,Cc1cc(C(C)(C)C)c(O)c(C(C)(C)C)c1,> 92 µM
10,Brc1ccccc1-c1ccccc1,> 92 µM
11,CCCCCCCCCCCCCCCC[n+]1ccccc1,19.2 µM (active)
12,Oc1ccccc1,> 92 µM
13,O=C(Oc1ccccc1)c1ccccc1O,> 92 µM
14,Cc1ccc(O)cc1,> 92 µM
15,COc1cc(C=O)ccc1O,> 92 µM
16,c1ccc2occc2c1,> 92 µM
17,CCCCC(CC)COC(=O)c1ccccc1C(=O)O (centres undefined),> 92 µM
18,Nc1c2ccccc2nc2ccccc12,31.9 µM (active)
19,O=C(c1ccccc1)c1ccccc1,> 92 µM
